# Laboratory results published in PubChem BioAssay (NCATS).
# Results filed as inconclusive are left out. A number with no mark means an inactive call. Activity calls are given as the source filed them. Calls follow the shape of the dose curve; as a rule, active = well fitted inhibition curve with a large enough effect; inconclusive = small, poorly fitted or top-dose-only effect; inactive = flat fitted curve, though single readings scatter.
# Assay: P-glycoprotein substrates identified in KB-8-5-11 adenocarcinoma cell line, qHTS therapeutic library screen (AID 1346987); also: nearly all actives have a fitted effect of over 65% in size
# Conditions: KB-8-5-11 (P-gp overexpressing) viability, CellTiter-Glo, 72 h; series mostly up to 44.5 µM; activity change, negative = cytotoxicity: at the top concentration
# How it was run: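 Human cervical adenocarcinoma KB-8-5-11 cells, selected in colchicine to over-express P-gp and assayed without it, were exposed for 72 h to titrated compounds. An ATP-based luminescent viability signal gave AC50.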
# % is scaled to controls: 0 for no effect and ±100 for the full control effect.
Structure (SMILES),"activity change, negative = cytotoxicity",outcome
CCNC(=O)[C@@H]1CCCN1C(=O)[C@H](CCCN=C(N)N)NC(=O)[C@H](CC(C)C)NC(=O)[C@@H](C)NC(=O)[C@H](Cc1ccc(O)cc1)NC(=O)[C@H](CO)NC(=O)[C@H](Cc1c[nH]c2ccccc12)NC(=O)[C@H](Cc1cnc[nH]1)NC(=O)[C@@H]1CCC(=O)N1,9.39% [at 17.3 µM],–
CC[C@H](C)/C=C(C)/C=C/C(=O)Cc1cc(O)c(C)c(O)c1C=O,8.28%,–
COC1=Cc2c(nc3n(c2=O)C(C)C(=O)NC3(O)C(C)C)OC=C1 (stereo not given),0.547%,–
c1ccc(C(OC2CCN(CCCc3nn[nH]n3)CC2)c2ccccc2)cc1,–,inactive
CC1(C)CCCC2(C)C1C(O)C=C(CO)C2(O)C(=O)O (stereo not given),8.34%,–
CC(=O)O[C@@H]1C[C@@]23C[C@@]24CC[C@H](OC2OC[C@@H](O)[C@H](O)[C@H]2O)C(C)(C)[C@@H]4CC[C@H]3[C@]2(C)CC3OC4(C[C@@H](C)C3[C@@]12C)OCC1(C)OC14 (stereo not given in full),–,inactive [at 17.3 µM]
COc1cc(C(=O)OC[C@H]2O[C@H](O[C@@]3(CO)O[C@@H](CO)[C@H](O)[C@H]3O)[C@H](O)[C@@H](O)[C@@H]2O)ccc1O,–,inactive [at 17.3 µM]
COC(=O)C1=CO[C@@H](O[C@@H]2O[C@H](COC(=O)/C=C/c3cc(OC)c(O)c(OC)c3)[C@@H](O)[C@H](O)[C@H]2O)[C@@H]2C(CO)=CC[C@H]12,–,inactive [at 17.3 µM]
CC1OC(O[C@H]2[C@@H](O)C[C@@]3(C)C([C@H](O)C[C@]4(C)C3CC=C3C5CC(C)(C)CC[C@]5(C(=O)OC5OC(CO)C(O)C(O)C5OC5OCC(OC6OCC(OC7OCC(O)C(O)C7O)C(O)C6O)C(OC6OCC(O)(CO)C6O)C5O)CC[C@]34C)[C@]2(C)CO)C(O)C(O)C1O (stereo not given in full),1.18% [at 9.29 µM],–
C#Cc1cnc2[nH]c(=O)n(C(CC)CC)c2n1,1.76%,–
C/C1=C\C[C@H](O[C@@H]2O[C@H](CO)[C@@H](O)[C@H](O)[C@H]2O)/C(C)=C/[C@H]2OC(=O)[C@H](C)[C@@H]2CC1,9.61% [at 17.3 µM],–
CC1C(=O)CC2C3C(O)CC(C(=O)O)C12CC3(C)C (stereo not given),–,inactive
C[C@@H]1O[C@@H](O[C@H]2[C@H](O[C@H]3[C@H](O[C@H]4CC[C@@]5(CO)C(CC[C@]6(C)C5CC=C5C7CC(C)(C)C[C@@H](O)[C@]7(C)CC[C@]56C)C4(C)C)O[C@H](C(=O)O)[C@@H](O)[C@@H]3O)OC[C@@H](O)[C@@H]2O)[C@H](O)[C@H](O)[C@H]1O (stereo not given in full),–,inactive [at 9.29 µM]
COc1ccc(/C=C/C(=O)O[C@@H]2[C@@H](O)[C@H](C)O[C@@H](OC3C4C=COC(O[C@@H]5O[C@H](CO)[C@@H](O)[C@H](O)[C@H]5O)C4C4(CO)OC34)[C@@H]2O)cc1OC (stereo not given in full),–,inactive [at 17.3 µM]
C=C(C(=O)O)[C@@H]1CC=C2CCC[C@H](C)[C@@]2(C)C1,–,inactive
COc1cc2c(cc1OC)CN(C(=O)[C@@H](NCc1ccncc1)C(C)(C)C)CC2,0.391%,–
C[C@@H]1O[C@@H](O[C@@H]2[C@@H](O)[C@H](O[C@@H]3[C@@H](O)[C@@H](O)[C@H](O[C@H]4[C@H](OC(=O)[C@]56CCC(C)(C)C[C@H]5C5=CCC7[C@@]8(C)C[C@H](O)[C@H](O[C@@H]9O[C@H](C(=O)O)[C@@H](O)[C@H](O)[C@H]9O)[C@@](C)(CO)C8[C@H](O)C[C@@]7(C)[C@]5(C)CC6)OC[C@H](O)[C@@H]4O)O[C@H]3C)OC[C@H]2O)[C@H](O)[C@H](O)[C@H]1O (stereo not given in full),–,inactive [at 9.29 µM]
O=S(=O)(Nc1ccc(C(O)(C(F)(F)F)C(F)(F)F)cc1)c1cccs1,5.55%,–
C=CCc1ccc(O[C@@H]2O[C@H](CO[C@@H]3O[C@H](CO)[C@@H](O)[C@H](O)[C@H]3O)[C@@H](O)[C@H](O)[C@H]2O)c(O)c1,3.43% [at 17.3 µM],–
COc1c(C(CC(C)C)OC(C)=O)ccc(Oc2c(O)cc(C)cc2/C=C/C(C)=O)c1C(=O)O (stereo not given),3.34% [at 17.3 µM],–
CC/C=C\C[C@H]1C(=O)C=C[C@@H]1CCCCCCCC(=O)O,–,inactive
COc1c2c(c(C)c3c1C(=O)OC3)OC1(C)CC(O)C3(O)C(C)(C)OC(=O)CCC3(C)C1C2 (stereo not given),–,inactive [at 17.3 µM]
C[C@@H]1O[C@@H](O[C@H]2[C@H](O[C@H]3CO[C@@H](O[C@H]4CC[C@@]5(C)C(CC[C@]6(C)C5CC[C@]57OC[C@@]8(CC[C@](C)(CO)CC85)[C@H](O)C[C@]76C)C4(C)C)[C@H](O[C@@H]4O[C@H](CO)[C@@H](O)[C@H](O)[C@H]4O)[C@H]3O)O[C@H](CO)[C@@H](O)[C@@H]2O)[C@H](O)[C@H](O)[C@H]1O (stereo not given in full),8.31% [at 9.29 µM],–
C=CC(C)(C)C1(CC2NC(=O)C3CCCN3C2=O)C(=O)Nc2cc3c(cc21)C=CC(C)(C)O3 (stereo not given),8.45% [at 17.3 µM],–
C=C1[C@@H]2[C@H]3OC(=O)C(=C)[C@@H]3CC[C@@](C)(O)[C@@H]2C[C@@H]1O[C@@H]1O[C@H](CO)[C@@H](O)[C@H](O)[C@H]1O,–,inactive [at 17.3 µM]
CC1CCC2C(C(=O)O)=CC3CC(C)(C)CC132 (stereo not given),2.88%,–
CCC(CC)n1ccc2c(C(=O)NCc3c(C)cc(C)[nH]c3=O)cc(C#N)cc21,-10.5%,–
O=C(COc1ccc(Cl)cc1)NC1CCC(NC(=O)COc2ccc(Cl)cc2)CC1 (stereo not given),-6.68%,–
NC(Cc1c[nH]c2ccccc12)C(=O)NC(CCC(=O)O)C(=O)O (stereo not given),–,inactive
COc1cc(C2Oc3c(OC)cc(CCCO[C@@H]4O[C@H](CO)[C@@H](O)[C@H](O)[C@H]4O)cc3C2CO)ccc1O (stereo not given in full),0.807% [at 17.3 µM],–
